# Assay outcomes (PubChem BioAssay)
# ROMK primary = human ROMK K+ channel modulation, primary screen; P48048; Tet-inducible ROMK, thallium flux fluorescence; actives lie on both sides; B-score at 10 µM; 2% of 130,000 active;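 active = signal ratio slope over the read window, or its plate-corrected B-score, at least 3 SD from the plate mean, either direction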;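 note: B-score of the F/F0 ratio slope over 7 to 12 s after thallium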
# Target sequence (P48048 whole entry, looked up): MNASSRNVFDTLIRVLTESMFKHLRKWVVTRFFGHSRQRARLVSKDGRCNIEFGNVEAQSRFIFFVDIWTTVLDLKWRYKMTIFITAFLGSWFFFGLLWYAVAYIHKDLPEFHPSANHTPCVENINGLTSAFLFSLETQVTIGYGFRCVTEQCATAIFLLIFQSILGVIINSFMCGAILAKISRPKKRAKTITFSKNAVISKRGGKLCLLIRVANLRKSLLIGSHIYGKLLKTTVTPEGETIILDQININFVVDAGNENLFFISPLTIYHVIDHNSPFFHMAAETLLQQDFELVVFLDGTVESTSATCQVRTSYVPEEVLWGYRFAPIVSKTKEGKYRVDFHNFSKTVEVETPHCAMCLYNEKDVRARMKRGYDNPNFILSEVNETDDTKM
# Insulin prom up = MIN6 insulin promoter up-regulation. 0.3% of 190,000 active. z-score at 5 µM. AID 1625. MIN6 insulin promoter-GFP reporter, high-content imaging; active compounds read high;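 active = z-score above 3 at 5 µM with at least 500 cells counted in the well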
# WT yeast gro inh = growth inhibition of WT yeast, mitochondrial fusion screen; inhibition, % at 10 µM; AID 1362; mitochondrial fusion phenotypic screen, WT strain; 2.1% of 190,000 active; in the data active = inhibition above about 58%; tested in S. cerevisiae
# Cl transport mod = KCC2 (human) Cl- transport modulation | AID 1456 | KCC2 cells, thallium flux FluoZin-2 fluorescence | 2.2% of 190,000 active | Q9H2X9 | B-score of Tl+ flux slope (higher = more flux/activation; lower = inhibition) at 10 µM;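 active = thallium flux slope and its plate-corrected score both differing from the plate sample mean at a set confidence after two filtering rounds, in either direction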;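 note: slope of fluorescence scaled to starting intensity during 10 to 20 s after thallium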
# Insulin prom inh = TRM-6 insulin promoter activity inhibition | TRM-6 cells (human fetal islet line), insulin promoter-eGFP reporter, imaging; reporter expression induced with tamoxifen | AID 1273 | 0.9% of 130,000 active | inhibition, % at 2 µM;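 active = inhibition above the mean plus 3 SD, with well images judged a real hit on visual review, cut at about 60% in these data, passing the limit was not always enough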
# Lmaj promast = reduces viability of Leishmania major promastigotes | 9% of 200,000 active | inhibition, % at 10 µM | resazurin fluorescence viability; in the data active = inhibition above about 50%;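 note: promastigotes grown with compound for 44 hours at 28 °C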
# * marks the source's active call; other numbers are inactive results; i = inactive; nt = no result given. Sampled rows, rich in hits. Any-hit rate of the full collection: about 12%.
SMILES,ROMK primary,Insulin prom up,WT yeast gro inh,Cl transport mod,Insulin prom inh,Lmaj promast
CC1(C)N=C(N)NC(Nc2ccc(Br)cc2)=N1,0.012,nt,-14,0.36,20,-1
O=C(NCc1ccc2c(c1)OCO2)C1CCN(S(=O)(=O)N2CCCCC2)CC1,-0.72,0.26,8,0.4,-36,-2
O=S(=O)(NCc1cc(-c2ccccc2Cl)no1)c1ccccc1,nt,nt,18,nt,34,79*
O=c1oc2ccccc2c(Nc2ccc(Cl)cc2)c1[N+](=O)[O-],0.59,nt,nt,-2.3,nt,nt
Cc1ccc(NCCC#N)cc1C,nt,0.06,12,0.8,4,50*
O=C(COC(=O)c1cccnc1SCC(=O)NCc1ccccc1)NCc1ccccc1,nt,-0.38,-2,nt,-31,-3
COc1ccc(N2C(=O)C3CCCN3C2c2ccccc2OC)cc1 (stereo not given),nt,2,-7,1.5,nt,-6
Cc1ccc(NC(=S)N(Cc2ccc(Br)cc2)Cc2ccc(C(=O)O)cc2)cc1C,1.7,-0.16,67*,-1.1,nt,2
CCOC(=O)c1[nH]c2ccc(F)cc2c1NC(=O)CN1CCN(C/C=C/c2ccccc2)CC1,nt,-0.93,1,0.63,nt,99*
Cc1cc(C(=O)CSc2nc3ccccc3[nH]2)c(C)n1Cc1ccco1,-1.3,-3.8,17,0.8,-24,95*
O=C(COC(=O)Cn1cnc2ccccc2c1=O)Nc1ccc(Cl)cc1,nt,0.02,7,-1.7,nt,-8
Cc1cccc2cc(CN(Cc3nnnn3C3CCCCC3)C3CCCC3)c3nnnn3c12,-3.2,nt,-5,-0.77,-38,50*
Oc1cccc(NC(=S)Nc2ccc(SC(F)F)cc2)c1,0.26,0.9,48,-1,-22,61*
Cc1ccc(C(OCC(O)CNC(C)c2ccccc2)c2ccccc2)cc1 (stereo not given),-1.7,-3.1,39,-0.47,-53,77*
O=[N+]([O-])c1ccc(COc2ccc(-c3[nH]ncc3-c3ccc(Cl)cc3)c(O)c2)cc1,nt,0.15,94*,0.25,-97,73*
Cc1cccc(C2=NNC(=O)C(c3ccc(Cl)cc3)C2)c1 (stereo not given),-1.5,1.5,4,0.43,100*,22
C=CCn1c(SCCOc2ccc(OC)cc2)nnc1C(CO)NC(=O)c1ccc(OC)cc1 (stereo not given),nt,-0.86,-7,-0.97,7,-1
COCC(=O)c1[nH]c2ccccc2c1C,nt,-0.51,1,0.22,-31,1
O=C(CSc1ncc(-c2ccc(F)cc2)n1Cc1ccco1)Nc1ccc2c(c1)OCO2,-2.1,-0.7,52,-1.9,nt,60*
OC1CCCN(C(=S)Nc2ccc(SC(F)F)cc2)C1 (stereo not given),nt,nt,1,-0.05,nt,-5
C=CCN(CC=C)C(=O)c1cc(Cl)ccc1[N+](=O)[O-],-0.3,0.21,3,0.35,-13,51*
COc1cc(O)c(C(CCN2CCN(c3ccccc3)CC2)c2cc(OC)c(OC)c(OC)c2)c(OC)c1 (stereo not given),nt,-1,nt,2.5,nt,nt
COC(=O)c1ccc(-n2c(C)cc(C(=O)COC(=O)CC3Sc4ccccc4NC3=O)c2C)cc1 (stereo not given),-0.084,-0.03,41,-1.1,-12,65*
COc1cc(OC)c(C2C3=C(CCCC3=O)Nc3nc4ccccc4n32)cc1OC (stereo not given),nt,1.5,4,-0.4,nt,99*
CS(=O)(=O)N1CCC(C(=O)Nc2ccc(Oc3ccccc3)cc2)CC1,-0.18,-0.15,10,nt,-39,-4
SMILES,ROMK primary,Insulin prom up,WT yeast gro inh,Cl transport mod,Insulin prom inh,Lmaj promast
COc1ccc(-c2cc3ccccc3oc2=O)cc1NC(=O)c1ccc([N+](=O)[O-])o1,nt,-0.49,39,nt,-33,85*
CCn1c(/C=C2/C(=O)N(C)c3ccccc32)nc2ccccc2c1=O,0.002,-0.27,7,0.31,nt,31
CC(C)(Oc1ccc(Cl)cc1)C(=O)N(Cc1ccccc1)c1ccccn1,-2.4,0.2,30,-0.067,-57,87*
COc1ccc(C2c3ccc(O)cc3Oc3ncn(Cc4ccco4)c(=N)c32)cc1 (stereo not given),nt,1,nt,-1.5,nt,nt
COc1cc(CNCc2cccnc2)ccc1OCC(=O)NC(C)(C)C,-0.009,-0.09,0,0.033,nt,92*
CC(C)(C)n1nnnc1C(c1cccnc1)N1CCN(c2ccccn2)CC1 (stereo not given),nt,0.65,-6,-0.34,0,81*
O=C(Nc1ccc2oc(-c3cccnc3)nc2c1)c1ccc([N+](=O)[O-])o1,-0.2,0.22,3,-0.45,nt,100*
C=C(C)c1cccc(C(C)(C)NC(=O)NCc2ccc(OC)c(OC)c2)c1,0.45,1.7,13,nt,nt,-3
CCCOC(=O)/C=C/c1c(C)[nH]c(=O)[nH]c1=O,nt,0.62,7,1.7,-33,1
Cc1[nH]c2ccccc2c1C(c1ccncc1)N1CCN(c2ccccc2F)CC1 (stereo not given),0.0079,-0.37,25,-0.2,-19,51*
Clc1ccccc1-c1nnc2sc(CCc3ccccc3)nn12,-1.5,-0.37,29,-3.4*,16,-4
C=CCn1c(-c2ccc(OC)cc2)csc1=Nc1c(C)n(C)n(-c2ccccc2)c1=O,-1.6,-0.24,6,0.33,25,93*
COc1cccc(NC(=S)N(CCCN2CCCC(C)C2)Cc2cccs2)c1 (stereo not given),-1.9,0.98,-1,-0.38,nt,100*
CN(C)CCCN1C(=O)c2oc3ccccc3c(=O)c2C1c1cccs1 (stereo not given),nt,-0.5,13,7.3*,-30,-4
Cc1cc(C)c2[nH]c(=O)c(CN(Cc3nnnn3C3CCCC3)C3CCCCC3)cc2c1,0.87,0.36,13,0.3,nt,29
CCCCn1c(NC(=S)Nc2ccccc2)nc2ccccc21,0.32,-2.2,6,47*,-19,80*
O=C(CCC1CCCCC1)Nc1c[nH]c(=O)[nH]c1=O,0.089,-0.15,-7,nt,nt,1
O=C(CSc1nc2[nH]ncc2c(=O)n1-c1ccccc1Br)NCc1ccco1,nt,1.3,-14,-0.15,52,3
O=C1CCN(c2ncccc2[N+](=O)[O-])CC1,-0.5,-0.2,14,1.1,0,-5
Cc1cc(NC(=O)c2ccccc2Cl)n(C(C)(C)C)n1,nt,-0.4,nt,0.13,nt,nt
Cc1ccc(O)c(/C=N/NC(=O)c2[nH]ncc2Br)c1,0.41,-0.44,-5,0.61,-121,98*
CCCN(CC1CC1)C(=O)COC(=O)c1[nH]c(C)c(C(=O)OCC)c1C,0.051,1,12,-0.97,-6,80*
Cc1nnc(NC(=O)CSc2nnc(NC(=O)C(C)(C)C)s2)s1,1.2,0.53,-1,-1.3,11,-7
COc1ccc(-n2c(C(C)n3nc(C)c([N+](=O)[O-])c3C)n[nH]c2=S)cc1 (stereo not given),nt,nt,-4,-0.27,i,-6
